Reference: article PMC5540273 (PLoS ONE, 2017)

Key:
Settings in all cases: concentration: 1 μM, replicates: in singlicate; n = 1
PIK3C2G = tested on: PIK3C2G
PIK3CA = tested on: PIK3CA
PIK3CB = tested on: PIK3CB
PIK3CD = tested on: PIK3CD
PIK3CG = tested on: PIK3CG
PIK4CB = tested on: T1, PIK4CB
T1 construct: gene PI4KB

PIKFYVE = tested on: PIKFYVE
PIM1 = tested on: PIM1
PIM2 = tested on: PIM2
PIM3 = tested on: PIM3
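Note: KINOMEscan kinase panel screen.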

Compound | %Inh (PIK3C2G) | %Inh (PIK3CA) | %Inh (PIK3CB) | %Inh (PIK3CD) | %Inh (PIK3CG) | %Inh (PIK4CB) | %Inh (PIKFYVE) | %Inh (PIM1) | %Inh (PIM2) | %Inh (PIM3)
CCOc1nccc(-c2c(-c3ccc(F)cc3)ncn2C2CCNCC2)n1 [SB-249175] | 1% | 9% | 0% | 18% | 45% | 3% | 7% | 0% | 3% | 5%
Cc1ccc(C)c(NC(=O)Nc2ccc(C)c(-c3ccc(C(=O)Nc4ccncc4)cc3)c2)c1 [GSK1398473] | 0% | 0% | 0% | 0% | 0% | 8% | 0% | 16% | 0% | 1%
Cc1ccc(O)cc1Nc1ccnc2cc(-c3ccc(CN4CCCCC4)o3)ccc12 [GW557777] | 16% | 0% | 0% | 0% | 0% | 0% | 0% | 0% | 2% | 7%
CN(c1ccc(NC(=O)N2CCN(CCCN3CCOCC3)CC2)cc1)c1ccnc(Nc2ccc(CS(C)(=O)=O)cc2)n1.Cl [GW830899] | 0% | 0% | 0% | 0% | 0% | 100% | 0% | 16% | 0% | 0%
O=C(Nc1c(F)cccc1F)c1cc(C(=O)c2ccccc2F)c[nH]1 [GSK1326180] | 0% | 0% | 0% | 0% | 0% | 0% | 0% | 0% | 0% | 0%
CCNC(=O)/C=C/c1n[nH]c2cc(Sc3ccccc3C(=O)NC)ccc12 | 1% | 13% | 21% | 0% | 36% | 0% | 1% | 35% | 5% | 0%
COc1ccc(NC(=O)c2ccoc2)cc1-c1ccc(C(=O)NCC2CC2)cc1 [GW810437] | 0% | 9% | 24% | 0% | 12% | 20% | 31% | 0% | 12% | 0%
COc1ccc(C2=C(Nc3cccc(O)c3)C(=O)NC2=O)cc1 [SB-390766] | 0% | 0% | 0% | 2% | 0% | 9% | 0% | 9% | 0% | 0%
